These results are taken from PubChem BioAssay AID720565 (National Center for Advancing Translational Sciences (NCATS), 2013).

The nature of this test: qHTS for small molecules that induce genotoxicity in ELG1 expressing cells: Confirmatory Assay for Cherry-picked Compounds. Further: nearly all actives have a fitted effect of over 35% in size. From the text: Cancer cells divide rapidly compared to normal cells in the body. During cell division, cancer cells need to duplicate their genome by DNA replication. The failure of genome duplication leads to cancer cells' death. Therefore, inhibitors of DNA replication could specifically kill cancer cells. Based on this concept, many chemotherapeutic agents were developed and have been used to treat cancer patients. However, there are a limited number of agents available in the clinical setting, and some of those that do exist have low efficacy and severe side effects. Therefore, if we can find the compounds that effectively block DNA replication either by directly damaging DNA or by inhibiting other cellular mechanisms, the options for cancer treatment will be broadened. We developed a quantitative high-throughput ELG1-luciferase reporter gene assay. Since the level of human ELG1 protein is enhanced in response to genetic stresses, increases in luciferase activity can be used to identify compounds that cause genetic stress. The data herein is the result of the confirmation assay against the cherry picked compounds selected from the primary qHTS (AID 504466). Activation is the desired outcome for this assay. NIH Chemical Genomics Center [NCGC] NIH Molecular Libraries Probe Centers Network [MLPCN] MLPCN Grant: MH092164 Assay Provider: Kyungjae Myung, National Human Genome Research Institute, NIH
For genotoxicity screening, 2,000 cells/ well (5 uL volume) were dispensed into white, solid-bottom 1536-well plates using a solenoid-based dispenser. Following transfer of 23 nL compound or DMSO vehicle by a pin tool, the plates were incubated 16 hr at 37 C, 5% CO2. Five microliter of ONE-Glo reagent (Promega) was then added to each plate. The assay plates were incubated for 30 min at room temperature followed by quantification of the luciferase activity using the PerkinElmer ViewLux CCD-based plate reader.

Inconclusive results are not listed. Active and inactive are the calls of the source. The call rests on the fitted dose curve; in most records, active means well fitted activation curve with a large enough effect; inconclusive means small, poorly fitted or top-dose-only effect; inactive means no such curve, though single readings can be large or run the other way.
Potency means the concentration at half of the fitted maximal effect.

With `O=C(CCl)c1ccc(O)c(O)c1`, the Potency result is “inactive”.
The same measure for `C[C@@H]1C[C@@H]2[C@H]([C@H]3C=C(COC(=O)c4ccccc4)[C@@H](O)[C@]4(O)[C@@H](O)C(OC(=O)c5ccccc5)=C[C@@]14C3=O)C2(C)C`: 500 nM (active); for `CCCCCCCCCCCCCC(=O)O[C@@H]1[C@@H](C)[C@@]2(O)[C@H](C=C(CO)C[C@]3(O)C(=O)C(C)=C[C@@H]23)[C@@H]2C(C)(C)C12OC(C)=O` (some centres not stated): 8.9 nM (active); for `CC(=O)OCC1=C[C@H]2[C@@H]3C(C)(C)[C@]3(OC(=O)Cc3ccccc3)C[C@@H](C)[C@]2(O)[C@@H]2C=C(C)C(=O)[C@@]2(O)C1`: 396 nM (active).
The same measure for `CCCSc1ccc2nc(NC(=O)OC)[nH]c2c1`: 8880 nM (active); for `C=C(C)[C@@]12OC3(c4ccccc4)O[C@@H]1[C@@H]1[C@@H]4O[C@]4(CO)[C@@H](O)[C@]4(O)C(=O)C(C)=C[C@H]4[C@@]1(O3)[C@H](C)[C@H]2OC(=O)/C=C/C=C/c1ccccc1`: 50 nM (active).
The same measure for `CCCC(=O)O[C@@H]1[C@@H](C)[C@@]2(O)[C@@H](C=C(CO)C[C@]3(O)C(=O)C(C)=C[C@@H]23)[C@@H]2C(C)(C)[C@]12OC(=O)CCC`: 99.6 nM (active).
